From PubChem BioAssay
Sampled rows, rich in hits. Any-hit rate of the full collection: about 2.8%.
KDM5B inhibitor = blocks human KDM5B histone demethylase activity | KDM5B demethylase, FDH-coupled NADH fluorescence (FDH is formaldehyde dehydrogenase) | Q9UGL1 | Potency, µM (top dose mostly 57.7 µM), usual class: inhibitors | actives 2.6% (n = 220,000); active = well fitted inhibition curve with a large enough effect; inconclusive = small, poorly fitted or top-dose-only effect; inactive = no such curve, though single readings can be large or run the other way; also: nearly all actives have a fitted effect of over 70% in size
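Compound dilutions met 200 nM (final) KDM5BΔAP for 10 min at room temperature before substrate addition. The substrate mix held 12.5 µM H3K4me3 with cofactors 25 µM α-ketoglutarate and 50 µM Fe²⁺. NADH signal gain over 30 min defined activity.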
IP6K1 inhibitor = inhibitors of human IP6K1 | actives 0.81% (n = 140,000) | IP6K1 kinase, ADP-Glo luminescence, 2 h; hits give low values | activity change, % (series mostly up to about 58 µM) | AID 1645851 | Q92551; in the data active = activity change below about -25%
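ADP-Glo luminescence measures ADP made by human IP6K1 during a 2 h RT reaction with ATP/IP6 (mix at 1.3 mM/130 uM); top library doses 57.5 and 19.1 uM final.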
Each line names hits and unclear results; the compound was inactive in the other large screens.

Cc1ccc(NC(=O)Cn2nc3c(cc2=O)CCCCC3)cc1C	none
CCNC(=O)[C@@H]1C[C@H](NC(=O)c2cccc(-c3ccc(F)cc3)c2)CN1C	KDM5B inhibitor inconclusive
COc1ccc(Cn2c(C(=O)O)c(CNCCc3ccco3)c3ccc(C)cc32)cc1	none
CC(C)(Oc1nn(CC2CCOCC2)c2ccccc12)C(=O)NCCc1ccccc1	KDM5B inhibitor 35µM
Cc1ccc2[nH]c(=O)c(CCC(=O)N(C)Cc3cn(C)nc3C)cc2c1	KDM5B inhibitor 32µM
CCCNc1nc2ccccc2nc1C(=O)Nc1ccccc1Cl	none (no result: IP6K1 inhibitor)
O=C(NCc1ccc(Cl)cc1)c1cc2cccnn2n1	KDM5B inhibitor 31.6µM
O=C(CN1CC2CC(C1)[C@H]1CCCC(=O)N1C2)N1CCN(c2cccc(Cl)c2)CC1 (stereo partly drawn)	none
O=c1n(-c2ccc(F)cc2F)nc2n1CCN([S+](=O)([O-])c1cccc(C(F)(F)F)c1)C2	none
COc1cccc([S+](=O)([O-])N2CCC3(C2)N=C(c2cccnc2)C(=O)N3)c1 (stereo not drawn)	KDM5B inhibitor 28.2µM
C#CCOc1ccccc1-c1c(-c2ccccc2)ncn1CCCO	none
CC(C)(C)c1ccc(C(=O)N2CC[C@H]3NC(=O)N(Cc4ccccc4)C(=O)[C@H]32)cc1	none
COC(=O)c1cc2oc(C)cc2n1Cc1ccccc1Cl	KDM5B inhibitor inconclusive
O=C1CC(c2ccccc2)N(C(=O)CC2CCCC2)CCCCCN1 (stereo not drawn)	none
COc1cccc(CCNC(=O)C2CCCCN2Cc2ccc(-c3cc(F)ccc3OC)cc2)c1 (stereo not drawn)	none (no result: KDM5B inhibitor)
Cn1c(CNC(=O)C2(Cc3ccccc3)CCCCC(=O)N2)nc2ccccc21 (stereo not drawn)	KDM5B inhibitor 18µM
CSc1ccc(C(C)NC(=O)C2CC2)cc1 (stereo not drawn)	none (no result: IP6K1 inhibitor)
Cn1nc(C(=O)NCc2ccccc2)c2c1-c1ccccc1SC2	KDM5B inhibitor inconclusive
CCOCCNC(=O)c1c(C)noc1-c1ccc(OC)cc1	none
COC(=O)c1ccc(CN2C(=O)[C@@H]3C[C@@H](O)CN3C3(CN(CC4CC4)C3)C2=O)cc1	none
COc1cc(CN2CCC3(CC2)CN(c2ccncn2)CC3CO)ccc1F (stereo not drawn)	none
COc1cc(F)cc(-c2cnc3[nH]cc(CC(=O)NCc4cccnc4)c3c2)c1	KDM5B inhibitor inconclusive
Cn1ncc(N2CCOC(CCNC(=O)c3cccnn3)C2)cc1=O (stereo not drawn)	none
O=C(NCC(=O)N1CCN(c2ccccn2)CC1)c1cncc(Br)c1	KDM5B inhibitor inconclusive
COc1ccccc1-c1cnc(NC(=O)C2CCOCC2)c2c1CCO2	none
CCn1c(C)ccc(C(=O)N[C@@H]2COCC[C@H]2Oc2ccccn2)c1=O	KDM5B inhibitor 28µM
Cc1ccc(CN2CCc3oc(C)c(C(=O)NC4CCCC4)c3C2)cc1	none
N#Cc1ccc(C(=O)NCc2nnc3ccc(-c4ccccc4)nn23)cc1	KDM5B inhibitor inconclusive
COc1ccc(Cl)cc1-c1ccc2c(c1)C(=O)N1C[C@@H](NS(=O)(=O)c3ccc(F)cc3)C[C@H]1C(=O)N2	KDM5B inhibitor 32µM
CC(=O)c1ccc(NS(=O)(=O)c2ccc3[nH]c4c(c3c2)CCCCCC4)cc1	none
CN1CCCC2(C1)CN(Cc1cccnc1)c1ccc(C(=O)Nc3ccccc3)cc12 (stereo not drawn)	KDM5B inhibitor inconclusive
COCCNc1nc2cc(C(=O)N3CC[C@H](CO)[C@@H](O)C3)ccc2n1C	KDM5B inhibitor 28.2µM
O=C(O)c1ccnc(-c2ccnc(-c3ncccn3)n2)c1	none
O=C(CN1Cc2nc(-c3cc4ccccc4o3)ccc2OCC1=O)N1CCCC1	KDM5B inhibitor 28µM
O=C(c1cccs1)N1CCc2nc(OCC3CC3)ccc2C1	none
O=C(NCc1ccc(Cl)cc1)c1cnn2ncccc12	KDM5B inhibitor 35.5µM
c1ccc(Oc2ccc(Nc3cnc4ccc(N5CCOCC5)nn34)cc2)cc1	KDM5B inhibitor inconclusive
O=C(NCC(O)CO)c1ccncc1Nc1ccc(I)cc1F (stereo not drawn)	none (no result: KDM5B inhibitor)
CN1CCC([C@@H]2CN(C(=O)c3ccc4[nH]ccc4c3)C[C@H]2C(N)=O)CC1	none
Cc1ccc(C(=O)N2CCN(c3nnc4ccccn34)CC2)cc1C	KDM5B inhibitor 25.1µM
CCOc1ccc(S(=O)(=O)n2c(C)nc3ccccc32)cc1	none (no result: KDM5B inhibitor)
O=C(NCc1nnc2n1C(C(=O)O)CC2)c1ccc2c(c1)OC(F)(F)O2 (stereo not drawn)	KDM5B inhibitor 25.1µM
OC[C@H]1O[C@@H](Oc2cc(O)cc(/C=C/c3ccc(O)cc3)c2)[C@H](O)[C@@H](O)[C@@H]1O	none (no result: KDM5B inhibitor)
OCC1(CCOc2ccccc2)CCN(c2nnnn2-c2ccccc2)CC1	none
CN(C)C[C@@H]1CN(Cc2ccncc2)C[C@H]1NC(=O)c1ccc(Cl)cc1	KDM5B inhibitor 20µM
CCOC(=O)c1cnn(-c2ccc(OC)cc2)c1C1CCN(C(=O)OC(C)(C)C)CC1	none
CCC(O)CNC(=O)c1cnn2cc(CN(CC)CC)cnc12 (stereo not drawn)	KDM5B inhibitor inconclusive
COc1cccc(F)c1-c1ncc2c(n1)OCCN(CC1CC1)C2=O	KDM5B inhibitor 28µM
Cc1nn2c(c1-c1ccnn1C(C)C)N(Cc1cccc(C#N)c1)CCC2	KDM5B inhibitor inconclusive
O=C1CCN(C(=O)[C@@H]2CCCN2Cc2ccc(F)cc2F)CCCCCCN1	KDM5B inhibitor inconclusive
C#CCNC(=O)c1nc(-c2ccccc2)c2ccccn12	KDM5B inhibitor 32µM
COc1cccc(-c2cc3c(ccn3CC3CCN(C)CC3)c(N3CCOCC3)n2)c1	none
CC1(C(=O)N2CC=C(c3ccccc3)CC2)CCCCC(=O)N1 (stereo not drawn)	none
COc1ccc(CSc2nc3ncccc3[nH]2)cc1	none
O=C(c1cccc(F)c1)N1CCN(c2nnc3ccc(Cl)cn23)CC1	KDM5B inhibitor 14.1µM
Cn1c(=O)[nH]c(=O)c2c1nc(N1CCOCC1)n2CC(O)COc1ccc(Cl)cc1 (stereo not drawn)	none (no result: IP6K1 inhibitor)
CN1CCC2(C1)CN(CC1CC1)c1ccc(C(=O)NC3CCC3)cc12 (stereo not drawn)	KDM5B inhibitor 35µM
c1ccc(Nc2nc(NC3CCCC3)nc3c2cnn3-c2ccccc2)cc1	none (no result: IP6K1 inhibitor)
COC1CCOC2(CCN(C(=O)c3cccc(F)c3)CC2)C1 (stereo not drawn)	none
CC1(COCC2CC2)COc2ccc(C(=O)Nc3ccccc3)cc2N1 (stereo not drawn)	KDM5B inhibitor 25.1µM
COc1ncccc1-c1cc(C(=O)NCc2c(C)cc(C)[nH]c2=O)c2c(c1)N(C)CCO2	KDM5B inhibitor 35µM
COCCN1Cc2ccc(Nc3cccnc3)nc2C(C)(C(=O)Nc2cccc(OC)c2)C1 (stereo not drawn)	KDM5B inhibitor inconclusive
COc1ccc(Nc2ccnc(N3CCCC(C(=O)NCc4ccc(F)cc4)C3)n2)cc1 (stereo not drawn)	none (no result: KDM5B inhibitor)
O=C(C1CCCC1)N1CCC2(CC1)CC(=O)N(c1ccccc1)c1ccccc1O2	none
COc1cccc(CCNC(=O)c2c(C)noc2-c2cc(OC)c(OC)c(OC)c2)c1	KDM5B inhibitor 28.2µM
CC(C)CNc1ccc2c(n1)C(C)(C(=O)NC(C)C)CN(Cc1ccccc1)C2 (stereo not drawn)	none
COc1cccc2sc(NC(=O)c3ccc4c(c3)OCCN(C3CCC3)C4)nc12	KDM5B inhibitor 35.5µM
Cc1cc(F)ccc1-c1[nH]nc2ncc(-c3ccc([S+](C)(=O)[O-])cc3)nc12	KDM5B inhibitor 35µM
Cc1ccc2[nH]c(=O)c3cc(C(=O)NCc4ccc(F)cc4Cl)sc3c2c1	none (no result: IP6K1 inhibitor)
CCNC(=O)c1n[nH]c2c1CN(C(=O)c1ccccc1OC(F)(F)F)CC2	none
CCN1C(=O)c2ccccc2NC1c1cc2ccccc2[nH]c1=O (stereo not drawn)	none (no result: IP6K1 inhibitor)
O=c1ncn(Cc2ccccc2)c2ccc(NCCOc3ccccc3)nc12	KDM5B inhibitor 35µM
Cc1ccc(Cc2cnc(N)s2)cc1C	none (no result: IP6K1 inhibitor)
Cc1ccc(C(=O)N2CCN(c3cc(-c4cccs4)[nH]n3)CC2)cc1C	none
